The values below come from PubChem BioAssay AID720518 (National Center for Advancing Translational Sciences (NCATS), 2013).

This experiment is described as follows: qHTS for Inhibitors of Cell Surface uPA Generation: Wild-type Protective Antigen (WT-PrAg) Counterscreen for Cherry-picked Compounds. A general note: Quantitative high-throughput screening tests each substance at several concentrations.

Results filed as inconclusive are left out. Where a call stands in place of a potency, no number is given. Activity calls are given as the source filed them. The call rests on the fitted dose curve.

With `CCC(=O)N1CCC(NC(=O)Nc2ccc(OC(F)(F)F)cc2)CC1`, the Potency result is “inactive”.

On to `Cc1nc([N+](=O)[O-])cn1CCCCN1C(=O)c2ccccc2C1=O`, for which the Potency result is “inactive”.

Turning to `COc1ccc(N2CC(C(=O)Nc3nnc(SCCC4OCCO4)s3)CC2=O)cc1` (configuration not stated), the Potency result is “inactive”.

For the compound `Cc1ccc(Nc2nc(Cl)c(C=O)s2)cc1`, the Potency result is “inactive”.

As to `CC(OC(=O)c1cccc(-n2cnnn2)c1)C(=O)Nc1ccc(F)c(F)c1F` (configuration not stated), the Potency entry is “inactive”.

`O=C1CCCC/C1=C\Nc1ccc(S(=O)(=O)Nc2cnc3ccccc3n2)cc1`: the Potency result was “inactive”.

In the case of `CC(=O)c1c(C)n(-c2ccccc2Br)c2ccc(O)cc12`, the Potency result is “inactive”.

Take `COc1ccc(C)cc1NC(=O)NNC(=O)C1CCC(C(C)(C)C)CC1` (configuration not stated): the Potency entry was “inactive”.

As to `CCn1c(=O)cc(C(=O)OC)sc1=Nc1ccc(F)c(F)c1`, the Potency result was “inactive”.

`Cc1ccc(NS(=O)(=O)c2c(C)nc3sccn3c2=O)c(C)c1`: the Potency entry was “inactive”.

For `Cc1ccccc1-c1nnc(SCC(=O)NCC2CCCO2)o1` (configuration not stated), the Potency entry is “inactive”.

On to `COc1ccc(C(=O)NCCCN2CCOCC2)cc1`, for which the Potency entry is “inactive”.

On to `O=C(CCCC(=O)N1CCN(c2ccccc2F)CC1)c1ccccc1`, for which the Potency entry was “inactive”.

For the compound `COc1ccc(C(=O)NC(=S)Nc2ccc(NC(=O)c3ccco3)cc2)cc1[N+](=O)[O-]`, the Potency entry is “inactive”.

With `NC(=O)c1ccccc1NC(=O)CC12CC3CC(CC(C3)C1)C2`, the Potency result is “inactive”.

Take `CC(C)OC(=O)Nc1ccc(-c2ccc(NC(=O)OC(C)C)cc2Cl)c(Cl)c1`: the Potency entry was “inactive”.

For `COc1ccc(-c2sc3ccccc3c2C#CCO)cc1`, the Potency result was “inactive”.
